# The whole screen tested about 220,000 compounds, of which about 8,200 (3.7%) were called active.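 Rule for the calls: active = compounds that reduced the stress-induced luciferase reporter signal by more than about 70% of percent inhibition (limit read from the data); inactive = the rest.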 The full list was thinned out, with actives kept by preference.
# Experiment: inhibitors of CHOP promoter induction, primary screen, cell-based, unfolded protein response, luciferase reporter (AID 2732);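 note: 0% = tunicamycin plus vehicle and 100% = wells without tunicamycin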
# Conditions: CHO-K1 CHOP-promoter luciferase, tunicamycin-induced, 15-18 h; at 10 µM; hits give high values
row,SMILES,inhibition
1,CN(c1ccc(OCC(=O)NC2=NCCS2)cc1)S(=O)(=O)c1ccc(F)cc1,-3.41% (inactive)
2,O=C1N/C(=C/c2cccn2-c2ccccc2)C(=O)N1c1cccc(Cl)c1,86.8% (active)
3,S=c1[nH]nc(-c2ccccc2)n1/N=C/c1c[nH]c2ccccc12,30.5% (inactive)
4,O=[N+]([O-])c1ccc(NCCCN2CCOCC2)c(Cl)c1,13% (inactive)
5,C/C(CC(=O)NC(C)c1ccccc1)=N\NC(N)=S (stereo unspecified),0.93% (inactive)
6,CCS(=O)(=O)c1cc([N+](=O)[O-])c(Sc2ccccc2N)s1,-0.04% (inactive)
7,Cc1ccc(C(=O)Nc2nnc(-c3cccs3)s2)cc1C,48.9% (inactive)
8,O=[N+]([O-])c1cc(S(=O)(=O)CCCN2CCOCC2)ccc1F,97.8% (active)
9,CCCN(CC1COc2ccccc2O1)C(=S)Nc1ccc(C)cc1 (stereo unspecified),28.3% (inactive)
10,CSc1sc(C(=O)NNC(=O)c2ccc(Cl)cc2)c2c1C=CCC2,0.19% (inactive)
11,Cc1nc(Cl)c2oc3ccccc3c2n1,-37.5% (inactive)
12,COC(=O)C1=CN(C)C=C(C(=O)OC)C1c1ccc(Cl)cc1Cl,78.2% (active)
13,O=C(/C=C/c1ccc(Cl)cc1)N1CCN(c2ccccc2[N+](=O)[O-])CC1,32.3% (inactive)
14,CC(=O)Nc1ccc(/C=C/C(=O)c2ccccc2)cc1,-42% (inactive)
15,Cc1ccc(C(=O)Cn2cc([N+](=O)[O-])nc2C)cc1,2.6% (inactive)
16,CC#CC[N+](C)(C)CCCCCC,-9.84% (inactive)
17,CCC(C)Cn1c(O)cc2nn(-c3nc4ccccc4s3)c(=O)c-2c1C (stereo unspecified),83.7% (active)
18,Cc1ccc(O)c(CNc2nc3ccccc3n2C)c1,11.9% (inactive)
19,CNC(=O)c1csc(Cc2c(Cl)sc3ccc(Cl)cc23)n1,30.4% (inactive)
20,C/C(Cc1ccccc1)=N\NC(=O)CNC(=O)c1ccccc1Cl,-14.9% (inactive)
21,CCn1nc(C)c(/C=N/NC(=O)Cc2ccc(Cl)cc2)c1C,14.1% (inactive)
22,O=S(=O)(c1ccccc1)N1CN(Cc2ccc(F)cc2)c2nc3ccccc3nc21,3.85% (inactive)
23,CCC(=O)/C(=C(/O)c1ccccc1)c1nc2ccccc2[nH]1,-37.6% (inactive)
24,O=C(c1ccc(Cl)c([N+](=O)[O-])c1)N1CCN(c2ccccc2)CC1,-20.4% (inactive)

row,SMILES,inhibition
1,Cc1cc(NC(=O)/C=C/C(=O)N(CC(=O)NC2CCCC2)c2ccc(F)cc2)no1,-11.4% (inactive)
2,CC(=O)c1ccc2c(c1)OCCOCCOc1ccc(C(C)=O)cc1OCCOCCO2,1.66% (inactive)
3,Cc1cc(C)cc(C(=O)NC(=S)Nc2ccc3[nH]c(=O)[nH]c3c2)c1,81.3% (active)
4,COc1cc(/C=N\NC(=O)CNC(=O)c2cccc([N+](=O)[O-])c2)ccc1O,8.27% (inactive)
5,Cc1ccc2nc(Nc3ccccc3O)nc(-c3ccccc3)c2c1,85.7% (active)
6,O=C(Nc1cccc(S(=O)(=O)NC2=NCCC2)c1)C1CCCCC1,3.64% (inactive)
7,Cc1ccc(C(=O)N/C(=C/c2ccc(-c3cccc([N+](=O)[O-])c3)o2)C(=O)NCCCN(C)C)cc1,8.44% (inactive)
8,Cc1ccc(-c2noc(CSc3nnnn3-c3ccccc3)n2)cc1,70.7% (active)
9,Clc1cccc(-c2nc(NCC3CCCO3)c3ccccc3n2)c1 (stereo unspecified),14.2% (inactive)
10,CCOC(=O)Cn1c(=O)oc2cc(S(=O)(=O)NCC3CCCO3)ccc21 (stereo unspecified),22.5% (inactive)
11,COc1ccc(-c2oc3ncn(Cc4ccco4)c(=N)c3c2-c2ccc(OC)cc2)cc1,-30.9% (inactive)
12,CCOC(=O)CN(C)S(=O)(=O)c1ccc(-c2cc(C(=O)OC)sc2C(F)(F)F)cc1,-2.09% (inactive)
13,Cc1ccc(-c2noc(CSc3nnc(-c4ccncc4)n3-c3ccc(F)cc3)n2)cc1,35.3% (inactive)
14,O=C(CSc1nnc2n1CCCN2)c1ccccc1,-11.1% (inactive)
15,Cc1cc(C)nc(Nc2n[nH]c(-c3ccccc3N)n2)n1,-32.3% (inactive)
16,NC(=O)C1=C[C@@H](c2csc3ccccc23)C[C@@H](OCc2ccc(CO)cc2)O1,36.3% (inactive)
17,O=C(Nc1ccc(S(=O)(=O)Nc2nccs2)cc1)c1cc(-c2ccncc2)nc2ccccc12,7.48% (inactive)
18,Cc1cccc(C)c1NC(=O)CSc1ccc([N+](=O)[O-])cn1,-10.4% (inactive)
19,Cn1c(SCC(=O)N/N=C/c2ccc(O)c(O)c2)nc2ccccc21,-4.19% (inactive)
20,N=c1c2c(-c3ccccc3)c(-c3ccccc3)oc2ncn1Cc1ccco1,92.2% (active)
21,O=C(NNC(=S)NC1CC2CCC1C2)c1ccc(Cl)cc1 (stereo unspecified),-10.6% (inactive)
22,COCCN(CCOC)S(=O)(=O)c1ccc(/C(O)=C(\C#N)c2nc3ccccc3[nH]2)cc1,1.37% (inactive)
23,COCCn1c(SCC(=O)Nc2cc(OC)ccc2OC)nc2c(c1=O)SC(C)C2 (stereo unspecified),-5.89% (inactive)
24,Nc1ccccc1Sc1cc(Cl)nnc1Cl,20% (inactive)

row,SMILES,inhibition
1,CCn1nccc1C(=O)Nc1ccc(Cl)c(Cl)c1,0.72% (inactive)
2,CCCN(CCC)CC(O)COc1ccccc1C(=O)Nc1ccccc1 (stereo unspecified),16.4% (inactive)
3,O=C(NC1CCCCC1)c1cc(C2CC2)on1,1.58% (inactive)
4,Cn1nc(C(C)(C)C)c([N+](=O)[O-])c1C(N)=O,1.68% (inactive)
5,CCC(C)(C)c1ccc(Oc2ccc(NC(=O)COC(=O)C3=COCCO3)cc2)cc1,80.4% (active)
6,COc1c(C=O)c(CCN(C)C(=O)c2ccc(F)cc2)cc2c1OCO2,-10.2% (inactive)
7,Cc1ccc(S(=O)(=O)N2CCN(C(=O)c3cccs3)CC2)cc1,18.5% (inactive)
8,Fc1ccc(-n2c(Cc3ccccc3)nnc2SCc2nc(-c3ccc(Cl)cc3)no2)cc1,82.2% (active)
9,COc1ccc(C(=O)O/N=C(\N)Cc2ccc(Cl)cc2Cl)cc1OC,60.4% (inactive)
10,CCOC(=O)C1CCN(C(=O)Nc2cccc(OC)c2)CC1,6.27% (inactive)
11,CCc1nnc(NS(=O)(=O)c2ccc(N=Cc3c(C)[nH]n(-c4ccc(C)cc4)c3=O)cc2)s1,-15.8% (inactive)
12,O=C(NCc1ccccc1)c1ccc(CNc2c(N3CCCC3)c(=O)c2=O)cc1,3.8% (inactive)
13,O=[N+]([O-])c1ccc(N/N=C2/CCCCC2c2ccccn2)c([N+](=O)[O-])c1 (stereo unspecified),80.1% (active)
14,Cc1noc(C)c1COc1ccc2ccc(=O)oc2c1,2.13% (inactive)
15,CCC(CC)C(=O)N1CC(=O)Nc2ccc(Br)cc2C1c1ccccc1 (stereo unspecified),81.3% (active)
16,CCOC(=O)C1=C(C)NC(=S)NC1c1cccs1 (stereo unspecified),0.7% (inactive)
17,Nc1ccccc1C(=O)NC1CCCCNC1=O (stereo unspecified),13.6% (inactive)
18,CCOC(=O)c1ccc(NC(=O)c2nc[nH]c2C(=O)N[C@@H](CCCCNC(=O)OC(C)(C)C)C(=O)OC(C)(C)C)cc1,44.5% (inactive)
19,CCOC(=O)N/N=C1\CC(C)S(=O)(=O)c2ccc(Cl)cc21 (stereo unspecified),-26.8% (inactive)
20,Cc1cc(=O)[nH]c(N/N=C/c2ccc3c(c2)OCCO3)n1,-1.69% (inactive)
21,Cc1nc(NCc2ccccc2)c(C(N)=O)c2c1COC(C)(C)C2,-8.11% (inactive)
22,COc1cccc(CNCCc2c[nH]c3ccccc23)c1OCc1ccccc1F,12.6% (inactive)
23,Cc1ccc(-n2c(SCC(=O)Nc3ncc(Cl)cc3Cl)nc3ccccc32)cc1,49.5% (inactive)
24,O=[N+]([O-])c1c(NCCO)cc(Sc2nc3ccccc3s2)c2nonc12,108% (active)

row,SMILES,inhibition
1,CC1C(=O)NC(=O)C1c1ccccc1 (stereo unspecified),8.56% (inactive)
2,CC(C)(C)n1cnnc1Sc1ccc([N+](=O)[O-])cn1,12.9% (inactive)
3,CCNS(=O)(=O)c1ccc(NC(=O)Nc2cccc(C(F)(F)F)c2)cc1,87.4% (active)
4,CC(=O)N1CC[n+]2c(-c3ccc([N+](=O)[O-])cc3)csc21,-3.95% (inactive)
5,CCOc1[nH]n(-c2ccc(Cl)cc2)c(=O)c1C=Nc1ccc(O)cc1,73.4% (active)
6,Cc1cccc(OP(=O)(Nc2c(C)n(C)n(-c3ccccc3)c2=O)Oc2cccc(C)c2)c1,71.4% (active)
7,CC(C)(C)n1nnnc1C(c1ccc(F)cc1)N1CCN(Cc2ccc3c(c2)OCO3)CC1 (stereo unspecified),16.3% (inactive)
8,O=C(CNS(=O)(=O)c1cccc(C(F)(F)F)c1)Nc1ccccc1F,-2.12% (inactive)
9,CCN(CC)C(=O)CSC(Nc1cccc(F)c1)=C(C#N)C#N,-25.7% (inactive)
10,COc1ccc(NC(=O)C2=NNC(=O)CC2)cc1S(=O)(=O)N1CCCCC1,14.5% (inactive)
11,CCC1S/C(=N/N=C/c2ccco2)NC1=O (stereo unspecified),40.4% (inactive)
12,COC(=O)c1sc(NC(=S)NC(=O)c2ccc(C)cc2)nc1C,-2.37% (inactive)
13,Cc1ccc(CC(=O)Nc2ccc(OC(F)F)c(Cl)c2)cc1C,62% (inactive)
14,O=C(COc1ccc([N+](=O)[O-])cc1Cl)Nn1cnnc1,-0.23% (inactive)
15,FC(F)(F)c1cc(C(F)(F)F)c2ccc(N3CCN(c4ccccc4)CC3)nc2n1,96.8% (active)
16,Cc1ccccc1-c1n[nH]c(=S)n1/N=C/c1ccc(-c2ccccc2Br)o1,72.8% (active)
17,CO/N=C(/CS(=O)(=O)c1ccc(Br)cc1)c1ccc(OC)cc1,83% (active)
18,CSCC[C@H](NC(=O)NC1CCCC1)C(=O)O,-0.23% (inactive)
19,CN(Cc1nc(-c2cnccn2)no1)Cc1n[nH]c2c1CCCCC2,0.16% (inactive)
20,CSc1nc2sc3c(c2c(=O)[nH]1)CCc1ccccc1-3,106% (active)
21,Cc1ccc(C2(c3ccc(C)cc3)NC(=O)N(Cc3c(C)noc3C)C2=O)cc1,92.8% (active)
22,Cc1ccc(C(=O)NCC(=O)OCC(=O)Nc2cccc(S(=O)(=O)N3CCCC3)c2)cc1C,-17.8% (inactive)
23,COc1ccc(/C=N/NC(=O)c2ccccc2)cc1OS(=O)(=O)c1ccccc1,7.47% (inactive)
24,C=CCNC(=O)c1ccc2c3n(nc2c1)-c1ccc(C)cc1CO3,-2.7% (inactive)

# From PubChem BioAssay AID2732 (Emory University Molecular Libraries Screening Center, 2010)
